Measurements taken from PubChem BioAssay (NCATS).
Results filed as inconclusive are left out. Entries that show only a call come without a potency. Activity calls are given as the source filed them. Calls come from the whole dose curve; as a rule, active = well fitted curve in the direction sought with a large enough effect; inconclusive = small, poorly fitted or top-dose-only effect, or another doubt; inactive = no such curve, though single readings can be large; an effect the other way counts as inactive or inconclusive.

Legend:
[1] = molecular target: DNA repair nuclease/redox regulator APEX1 (Homo sapiens) (UniProt P27695); test: qHTS Validation Assay for Inhibitors of the Human Apurinic/apyrimidinic Endonuclease 1 (APE1) (AID 1705;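 note: TAMRA fluorescence gain over two minutes as APE1 cuts a quenched THF abasic duplex; series mostly up to about 57 µM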)
How it was run: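 Fluorogenic double-stranded THF abasic-site substrate (5'-TAMRA/3'-BHQ-2), 50 nM final. Enzyme preincubated with compound 15 min at room temperature, then substrate added. Kinetic fluorescence (ex 525/em 598 nm) read three times at 60 s intervals; activity taken as third-minus-first read difference.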

[2] = molecular target: Endonuclease 4 (Escherichia coli (strain K12)) (UniProt P0A6C1); test: Counterscreen for APE1 Inhibitors: qHTS Validation Assay for Inhibitors of Endonuclease IV (AID 1708)
How it was run: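 Measured as reaction progress, the fluorescence gain between first and third kinetic reads after adding 50 nM TAMRA/BHQ-2 THF duplex to 2 nM enzyme preincubated 15 min with compound; 2 mM MgCl2, pH 7.5.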

[3] = qHTS for differential inhibitors of proliferation of Plasmodium falciparum line 7G8 (AID 1815);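 note: parasite growth measured after three days of incubation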; note: potency is the fitted concentration of half-maximal effect
[4] = qHTS for differential inhibitors of proliferation of Plasmodium falciparum line GB4 (AID 1816); settings: Potency: Plasmodium falciparum GB4 proliferation inhibition;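 note: parasite growth measured after 72 h incubation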; note: potency is the fitted concentration of half-maximal effect
[5] = qHTS for differential inhibitors of proliferation of Plasmodium falciparum line 3D7 (AID 1876); note: potency is the fitted concentration of half-maximal effect
[6] = qHTS for differential inhibitors of proliferation of Plasmodium falciparum line D10 (AID 1877);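 note: parasites grown with compound for 72 h before DNA staining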; note: potency is the fitted concentration of half-maximal effect
[7] = qHTS for differential inhibitors of proliferation of Plasmodium falciparum line Dd2 (AID 1882); settings: Potency: Plasmodium falciparum Dd2 proliferation inhibition; note: nearly all actives have a fitted effect of over 65% in size; note: potency is the fitted concentration of half-maximal effect
How it was run: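 RBC culture, 0.3% parasitemia / 2.5% Hct final; cpd added by pin tool in DMSO; 72 h, 37 C, 5% CO2; lysis buffer + SYBR Green I, o/n RT dark; FI 485/535; norm. to artemisinin 0.29 uM and DMSO.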

[8] = qHTS for differential inhibitors of proliferation of Plasmodium falciparum line W2 (AID 1883); settings: Potency: Plasmodium falciparum W2 proliferation inhibition;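 note: parasites grown with compound for 72 h before lysis and staining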; note: potency is the fitted concentration of half-maximal effect
[9] = Counterscreen for APE1 Inhibitors: Fluorescent Dye Displacement Validation Assay (AID 1707)
How it was run: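 Endpoint fluorescence read at 480 nm excitation / 540 nm emission; DNA-binding compounds lower signal by displacing 250 nM Thiazole Orange from 50 nM dsDNA containing a tetrahydrofuran abasic site, Tris-HCl pH7.5 buffer with NaCl and MgCl2.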

DNA repair nuclease/redox regulator APEX1 (Homo sapiens), sequence (P27695 whole entry, looked up): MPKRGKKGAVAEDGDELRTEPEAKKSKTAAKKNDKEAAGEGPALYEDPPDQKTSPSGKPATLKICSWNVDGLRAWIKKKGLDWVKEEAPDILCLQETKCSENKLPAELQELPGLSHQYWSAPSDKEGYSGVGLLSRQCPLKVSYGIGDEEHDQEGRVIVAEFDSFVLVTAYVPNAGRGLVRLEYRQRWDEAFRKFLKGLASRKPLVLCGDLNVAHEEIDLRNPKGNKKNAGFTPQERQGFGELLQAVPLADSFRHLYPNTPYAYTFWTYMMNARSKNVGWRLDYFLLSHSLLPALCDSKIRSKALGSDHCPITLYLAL

Compound | Potency [1] | Potency [2] | Potency [3] | Potency [4] | Potency [5] | Potency [6] | Potency [7] | Potency [8] | outcome [9]
COc1cc2c(cc1OC)-c1cc(=Nc3c(C)cc(C)cc3C)n(C)c(=O)n1CC2 | inactive | inactive | 2.24 µM (active) | 2.24 µM (active) | 2 µM (active) | 3.98 µM (active) | 8.91 µM (active) | 3.55 µM (active) | 
C[C@H](CS)C(=O)N1CCC[C@H]1C(=O)O | inactive |  | inactive | inactive | inactive | inactive |  | inactive | 
Cc1cc(C)c(/C=C2\C(=O)Nc3ccccc32)[nH]1 | inactive |  |  |  | inactive | inactive | inactive |  | 
CCOC(=O)c1cnc2c(cnn2CC)c1NN=C(C)C | inactive |  |  |  |  | inactive | inactive |  | 
CN(C)CC[C@@H](c1ccc(Br)cc1)c1ccccn1 | inactive |  |  |  |  | inactive |  | 1 µM (active) | 
C[N+](C)(C)CCOC(=O)CCC(=O)OCC[N+](C)(C)C | inactive | inactive | inactive | inactive | inactive | inactive | inactive | inactive | 
CC(=O)OCC1=C(C(=O)O)N2C(=O)[C@@H](NC(=O)Cc3cccs3)[C@H]2SC1 | inactive |  |  | inactive | inactive | inactive | inactive | inactive | inactive
COc1ccc(CCN(C)CCCC(C#N)(c2cc(OC)c(OC)c(OC)c2)C(C)C)cc1OC (stereo not given) | inactive |  | 7.08 µM (active) | 6.31 µM (active) | 3.16 µM (active) |  | 3.55 µM (active) | 2.24 µM (active) | inactive
CCC(=O)c1ccc2c(c1)N(CCCN(C)C)c1ccccc1S2 | inactive |  | 8.91 µM (active) | 11.2 µM (active) | 10 µM (active) | 17.8 µM (active) |  | 5.01 µM (active) | inactive
Cc1nc2c([nH]1)c(=O)n(C)c(=O)n2Cc1ccco1 | inactive |  | inactive | inactive | inactive | inactive | inactive | inactive | 
